Reference: the supplement of paper PMC10849652
About 7,900 targets were measured; listed, in parts, are those with a hit and a random draw of the rest. About 0.6% of all pairs of compound and target were hits.

Experiments:
Assay in all cases: log2 fold change, soluble protein after heating vs DMSO (PISA); higher = thermal stabilisation; K562 cells, 10 uM, 30 min; active = over 0.2 and 3.5 SD of the protein, either way, in both replicates (recomputed)
IRAK-1-4 Inhibitor I = compound: C1COCCN1CCN2C3=CC=CC=C3N=C2NC(=O)C4=CC(=CC=C4)[N+](=O)[O-] [IRAK-1-4 Inhibitor I]
Summary of the method: (§1)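 K562 cells (2×10^6 cells/mL) were treated with 10 μM compound for 30 min, and aliquots were heated for 3 min over 48°C-58°C. Pooled aliquots were extracted in PBS with 0.5% NP-40 at 4°C, and the supernatant after 21,000xg for 90 min was measured by TMTpro 16plex LC-MS/MS with channel sums equalised. Reported thermal stability, relative to control samples and from duplicates, is a log2 fold change.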

ibrutinib = compound: C=CC(=O)N1CCC[C@@H](n2nc(-c3ccc(Oc4ccccc4)cc3)c3c(N)ncnc32)C1 [ibrutinib]
Summary of the method: as §1

[1] = compound: CC(=O)c1cnc2ccc(-c3cc(Cl)c(O)c(Cl)c3)nc2c1N[C@H]1CC[C@H](CN(C)C)CC1
Summary of the method: as §1

ralimetinib = compound: CC(C)(C)Cn1c(N)nc2ccc(-c3[nH]c(C(C)(C)C)nc3-c3ccc(F)cc3)nc21 [ralimetinib]
Summary of the method: as §1

[2] = compound: CC(C)(O)CC(=O)NCCn1ccc2ncnc(Nc3ccc(Oc4cccc(C(F)(F)F)c4)c(Cl)c3)c21
Summary of the method: as §1

[3] = compound: CC(C)C1=C2N=C(C=C(N2N=C1)NCC3=CC=CC=C3)NCCCCCCN
Summary of the method: as §1

[4] = compound: CC(C)C[C@@H](C=O)NC(=O)[C@H](CC(C)C)NC(=O)[C@H](CC(C)C)NC(=O)OCc1ccccc1
Summary of the method: as §1

pinometostat = compound: CC(C)N(C[C@H]1O[C@@H](n2cnc3c(N)ncnc32)[C@H](O)[C@@H]1O)[C@H]1C[C@@H](CCc2nc3cc(C(C)(C)C)ccc3[nH]2)C1 [pinometostat]
Summary of the method: as §1

[5] = compound: CC1=C(C(CC(=O)N1)C2=CC=C(C=C2)C(F)(F)F)C(=O)NC3=C(C=C4C(=C3)C=NN4)F
Summary of the method: as §1

[6] = compound: CC1=C(C2=C(C=C1)C(=O)C3=CC=CC=C3N2CCCN)C
Summary of the method: as §1

[7] = compound: CC1=C(C=C(C=C1)NC(=O)C2=CC(=CC=C2)C(C)(C)C#N)NC3=CC4=C(C=C3)N=CN(C4=O)C
Summary of the method: as §1

[8] = compound: CC1=C(C=C(C=C1)NC(=O)C2=CC(=CC=C2)N(C)C)NC(=O)C3=CC=C(C=C3)O
Summary of the method: as §1

[9] = compound: CC1=CC=C(C=C1)SC2=C3C=C(SC3=CN=C2)C(=O)N
Summary of the method: as §1

[10] = compound: CC1=NC(=CC=C1)C2=C(N=C(N2)C(C)(C)C)C3=CC4=NC=CN=C4C=C3
Summary of the method: as §1

Nexturastat A = compound: CCCCN(Cc1ccc(C(=O)NO)cc1)C(=O)Nc1ccccc1 [Nexturastat A]
Summary of the method: as §1

vemurafenib = compound: CCCS(=O)(=O)Nc1ccc(F)c(C(=O)c2c[nH]c3ncc(-c4ccc(Cl)cc4)cc23)c1F [vemurafenib]
Summary of the method: as §1

[11] = compound: CCCS(=O)(=O)Nc1ccc(F)c(C(=O)c2c[nH]c3ncc(Cl)cc23)c1F
Summary of the method: as §1

[12] = compound: CCCc1cc(C)[nH]c(=O)c1CNC(=O)c1cc(-c2ccnc(N3CCN(C)CC3)c2)cc2c1cnn2C(C)C
Summary of the method: as §1

givinostat = compound: CCN(CC)Cc1ccc2cc(COC(=O)Nc3ccc(C(=O)NO)cc3)ccc2c1 [givinostat]
Summary of the method: as §1

barasertib = compound: CCN(CCCOc1ccc2c(Nc3cc(CC(=O)Nc4cccc(F)c4)[nH]n3)ncnc2c1)CCOP(=O)(O)O [barasertib]
Summary of the method: as §1

UniProt Q15904, sequence (Q15904 whole entry, looked up): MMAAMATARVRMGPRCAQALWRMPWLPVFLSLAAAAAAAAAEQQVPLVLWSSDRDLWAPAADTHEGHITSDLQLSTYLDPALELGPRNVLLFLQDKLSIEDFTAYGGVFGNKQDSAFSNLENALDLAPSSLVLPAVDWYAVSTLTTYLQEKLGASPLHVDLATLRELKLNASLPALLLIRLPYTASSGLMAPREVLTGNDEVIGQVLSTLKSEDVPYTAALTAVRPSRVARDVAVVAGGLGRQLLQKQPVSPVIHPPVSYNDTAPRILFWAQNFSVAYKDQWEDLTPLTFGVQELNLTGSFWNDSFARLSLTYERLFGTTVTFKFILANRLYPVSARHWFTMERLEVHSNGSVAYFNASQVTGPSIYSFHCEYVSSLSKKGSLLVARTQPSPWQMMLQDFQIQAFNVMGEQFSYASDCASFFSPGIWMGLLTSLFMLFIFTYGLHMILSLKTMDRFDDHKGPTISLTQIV
UniProt Q8N6H7, sequence (Q8N6H7 whole entry, looked up): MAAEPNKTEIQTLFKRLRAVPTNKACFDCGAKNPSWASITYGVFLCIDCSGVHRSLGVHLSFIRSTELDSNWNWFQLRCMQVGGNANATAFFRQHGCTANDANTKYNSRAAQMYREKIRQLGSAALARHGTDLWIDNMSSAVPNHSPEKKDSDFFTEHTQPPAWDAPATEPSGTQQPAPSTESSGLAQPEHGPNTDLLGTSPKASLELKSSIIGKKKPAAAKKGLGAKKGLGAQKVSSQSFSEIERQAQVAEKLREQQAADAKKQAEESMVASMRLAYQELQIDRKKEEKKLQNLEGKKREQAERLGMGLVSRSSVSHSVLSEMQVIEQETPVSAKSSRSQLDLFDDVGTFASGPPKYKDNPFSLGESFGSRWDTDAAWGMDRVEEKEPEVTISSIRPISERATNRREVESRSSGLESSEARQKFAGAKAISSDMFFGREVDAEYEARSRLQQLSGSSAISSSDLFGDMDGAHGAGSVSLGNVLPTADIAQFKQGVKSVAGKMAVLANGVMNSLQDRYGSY
UniProt Q9Y3D8, sequence (Q9Y3D8 whole entry, looked up): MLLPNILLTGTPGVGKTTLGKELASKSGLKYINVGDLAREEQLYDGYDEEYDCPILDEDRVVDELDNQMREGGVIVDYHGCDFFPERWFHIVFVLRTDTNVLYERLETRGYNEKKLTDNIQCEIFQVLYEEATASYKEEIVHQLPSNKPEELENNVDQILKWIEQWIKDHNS
UniProt Q86UU0, sequence (Q86UU0 whole entry, looked up): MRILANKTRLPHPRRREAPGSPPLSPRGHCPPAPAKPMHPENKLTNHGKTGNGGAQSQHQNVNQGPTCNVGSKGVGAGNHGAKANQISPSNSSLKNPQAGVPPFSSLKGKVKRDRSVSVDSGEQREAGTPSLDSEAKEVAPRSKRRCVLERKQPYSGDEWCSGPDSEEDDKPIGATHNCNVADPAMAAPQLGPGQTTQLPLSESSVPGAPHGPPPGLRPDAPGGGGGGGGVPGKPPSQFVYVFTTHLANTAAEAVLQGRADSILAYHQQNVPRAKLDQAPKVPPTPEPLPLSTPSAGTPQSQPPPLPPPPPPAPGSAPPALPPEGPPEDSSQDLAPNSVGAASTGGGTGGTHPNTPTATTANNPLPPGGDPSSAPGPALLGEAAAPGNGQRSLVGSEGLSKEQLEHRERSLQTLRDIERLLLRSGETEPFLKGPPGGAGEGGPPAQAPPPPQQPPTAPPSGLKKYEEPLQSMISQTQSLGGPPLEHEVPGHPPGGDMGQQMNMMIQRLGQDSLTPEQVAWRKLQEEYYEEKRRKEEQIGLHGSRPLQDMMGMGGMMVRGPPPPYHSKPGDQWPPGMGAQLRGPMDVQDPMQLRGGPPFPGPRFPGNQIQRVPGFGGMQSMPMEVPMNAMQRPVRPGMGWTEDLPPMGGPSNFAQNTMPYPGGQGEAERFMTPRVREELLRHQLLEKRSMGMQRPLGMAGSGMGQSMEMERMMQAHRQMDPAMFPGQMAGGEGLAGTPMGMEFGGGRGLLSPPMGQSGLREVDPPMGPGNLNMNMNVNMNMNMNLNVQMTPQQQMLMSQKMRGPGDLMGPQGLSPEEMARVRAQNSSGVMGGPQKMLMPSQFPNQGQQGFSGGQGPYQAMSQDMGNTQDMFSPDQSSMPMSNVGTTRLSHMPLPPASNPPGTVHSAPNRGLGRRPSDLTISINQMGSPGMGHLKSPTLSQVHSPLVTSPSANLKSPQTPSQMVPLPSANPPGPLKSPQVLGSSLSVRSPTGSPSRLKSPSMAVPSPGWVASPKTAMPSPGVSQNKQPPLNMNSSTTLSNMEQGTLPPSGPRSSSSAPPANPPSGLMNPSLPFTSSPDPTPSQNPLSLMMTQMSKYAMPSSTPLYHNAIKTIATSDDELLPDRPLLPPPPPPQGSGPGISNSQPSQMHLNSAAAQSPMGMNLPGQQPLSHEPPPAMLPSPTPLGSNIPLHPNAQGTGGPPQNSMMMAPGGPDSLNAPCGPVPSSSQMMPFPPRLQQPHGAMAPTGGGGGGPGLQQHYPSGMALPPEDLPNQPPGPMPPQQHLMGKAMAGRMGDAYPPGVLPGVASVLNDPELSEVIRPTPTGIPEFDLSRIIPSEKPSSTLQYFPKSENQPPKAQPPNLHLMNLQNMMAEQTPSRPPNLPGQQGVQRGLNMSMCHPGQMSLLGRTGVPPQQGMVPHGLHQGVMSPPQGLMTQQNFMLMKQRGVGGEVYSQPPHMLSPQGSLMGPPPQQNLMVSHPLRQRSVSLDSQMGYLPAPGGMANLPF
UniProt Q9UJX6, sequence (Q9UJX6 whole entry, looked up): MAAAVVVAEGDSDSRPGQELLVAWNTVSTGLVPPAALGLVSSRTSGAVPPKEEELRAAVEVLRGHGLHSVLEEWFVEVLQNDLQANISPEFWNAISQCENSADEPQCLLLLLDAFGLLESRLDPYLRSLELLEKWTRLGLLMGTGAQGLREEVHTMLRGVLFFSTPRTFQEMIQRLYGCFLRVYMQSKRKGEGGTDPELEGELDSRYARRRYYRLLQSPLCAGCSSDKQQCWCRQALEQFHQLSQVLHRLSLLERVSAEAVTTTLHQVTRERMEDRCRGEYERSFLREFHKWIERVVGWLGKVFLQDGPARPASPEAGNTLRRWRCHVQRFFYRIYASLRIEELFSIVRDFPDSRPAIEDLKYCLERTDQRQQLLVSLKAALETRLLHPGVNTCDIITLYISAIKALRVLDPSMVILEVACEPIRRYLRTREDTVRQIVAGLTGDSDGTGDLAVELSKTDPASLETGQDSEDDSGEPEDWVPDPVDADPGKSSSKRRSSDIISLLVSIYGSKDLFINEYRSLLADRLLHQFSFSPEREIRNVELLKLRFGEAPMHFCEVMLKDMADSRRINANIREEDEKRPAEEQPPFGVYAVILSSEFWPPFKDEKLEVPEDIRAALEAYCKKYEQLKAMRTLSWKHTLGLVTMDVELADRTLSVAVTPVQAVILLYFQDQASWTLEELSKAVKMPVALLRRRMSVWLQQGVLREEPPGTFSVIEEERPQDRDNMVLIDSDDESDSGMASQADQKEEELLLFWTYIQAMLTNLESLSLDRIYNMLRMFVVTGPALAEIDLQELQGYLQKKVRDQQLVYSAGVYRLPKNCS
UniProt P42025, sequence (P42025 whole entry, looked up): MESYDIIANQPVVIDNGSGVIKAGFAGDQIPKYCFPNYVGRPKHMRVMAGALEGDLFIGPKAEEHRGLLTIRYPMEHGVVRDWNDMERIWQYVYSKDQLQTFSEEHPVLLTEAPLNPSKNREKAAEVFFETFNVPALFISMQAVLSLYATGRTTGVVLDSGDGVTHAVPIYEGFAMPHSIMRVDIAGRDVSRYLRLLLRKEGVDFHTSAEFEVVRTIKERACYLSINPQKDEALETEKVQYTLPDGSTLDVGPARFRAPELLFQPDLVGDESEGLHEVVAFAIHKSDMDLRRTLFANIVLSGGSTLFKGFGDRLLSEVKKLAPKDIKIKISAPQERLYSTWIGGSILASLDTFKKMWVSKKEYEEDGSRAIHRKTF
UniProt P31751, sequence (P31751 whole entry, looked up): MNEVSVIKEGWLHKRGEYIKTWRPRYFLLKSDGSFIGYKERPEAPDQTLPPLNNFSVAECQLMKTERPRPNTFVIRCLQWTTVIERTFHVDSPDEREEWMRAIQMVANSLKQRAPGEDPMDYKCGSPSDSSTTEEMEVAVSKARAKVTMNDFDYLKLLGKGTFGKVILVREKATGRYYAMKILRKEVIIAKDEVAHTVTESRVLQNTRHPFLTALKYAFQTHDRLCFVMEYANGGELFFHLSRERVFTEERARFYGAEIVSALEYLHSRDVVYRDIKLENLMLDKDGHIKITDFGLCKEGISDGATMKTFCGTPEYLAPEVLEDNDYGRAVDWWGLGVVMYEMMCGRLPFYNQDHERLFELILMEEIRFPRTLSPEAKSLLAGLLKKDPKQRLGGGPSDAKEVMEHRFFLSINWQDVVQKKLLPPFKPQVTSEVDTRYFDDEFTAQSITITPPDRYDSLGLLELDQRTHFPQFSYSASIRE
UniProt Q8N6S5, sequence (Q8N6S5 whole entry, looked up): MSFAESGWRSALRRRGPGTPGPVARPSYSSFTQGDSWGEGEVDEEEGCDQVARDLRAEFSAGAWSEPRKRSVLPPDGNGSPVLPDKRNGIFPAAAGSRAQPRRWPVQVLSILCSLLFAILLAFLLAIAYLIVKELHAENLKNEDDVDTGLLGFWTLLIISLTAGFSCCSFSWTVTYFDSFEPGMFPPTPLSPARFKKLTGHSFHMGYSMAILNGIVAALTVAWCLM
UniProt Q6P6C2, sequence (Q6P6C2 whole entry, looked up): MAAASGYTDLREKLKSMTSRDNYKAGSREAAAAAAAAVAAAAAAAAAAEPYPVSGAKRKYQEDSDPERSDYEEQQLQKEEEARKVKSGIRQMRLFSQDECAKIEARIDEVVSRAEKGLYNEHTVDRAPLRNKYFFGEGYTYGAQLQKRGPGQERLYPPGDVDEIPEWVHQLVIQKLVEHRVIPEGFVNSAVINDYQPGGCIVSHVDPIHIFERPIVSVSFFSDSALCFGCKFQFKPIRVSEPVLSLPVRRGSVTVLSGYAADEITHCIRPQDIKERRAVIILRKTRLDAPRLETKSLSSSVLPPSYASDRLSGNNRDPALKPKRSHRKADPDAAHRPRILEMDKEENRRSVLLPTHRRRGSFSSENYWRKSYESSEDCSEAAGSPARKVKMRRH

Target	log2 fold change (IRAK-1-4 Inhibitor I)	log2 fold change (ibrutinib)	log2 fold change [1]	log2 fold change (ralimetinib)	log2 fold change [2]	log2 fold change [3]	log2 fold change [4]	log2 fold change (pinometostat)	log2 fold change [5]	log2 fold change [6]	log2 fold change [7]	log2 fold change [8]	log2 fold change [9]	log2 fold change [10]	log2 fold change (Nexturastat A)	log2 fold change (vemurafenib)	log2 fold change [11]	log2 fold change [12]	log2 fold change (givinostat)	log2 fold change (barasertib)
ANAPC2 (UniProt Q9UJX6)	0.018 (inactive)	-0.045 (inactive)	0.005 (inactive)	0.011 (inactive)	-0.025 (inactive)	-0.083 (inactive)	0.055 (inactive)	0.078 (inactive)	-0.044 (inactive)	-0.051 (inactive)	0.031 (inactive)	-0.015 (inactive)	-0.001 (inactive)	0.069 (inactive)	-0.045 (inactive)	0.027 (inactive)	0.047 (inactive)	-0.049 (inactive)	0.042 (inactive)	0.022 (inactive)
ACTR1B (UniProt P42025)	0.066 (inactive)	0.003 (inactive)	-0.041 (inactive)	0.07 (inactive)	-0.065 (inactive)	0.042 (inactive)	-0.071 (inactive)	0.003 (inactive)	-0.099 (inactive)	-0.013 (inactive)	-0.056 (inactive)	-0.124 (inactive)	0.001 (inactive)	-0.003 (inactive)	-0.134 (inactive)	-0.029 (inactive)	-0.022 (inactive)	-0.009 (inactive)	0.006 (inactive)	0.031 (inactive)
ATF7 isoform 6 (UniProt P17544)	-0.031 (inactive)	0.199 (inactive)	0.183 (inactive)	0.089 (inactive)	-0.042 (inactive)	0.138 (inactive)	-0.14 (inactive)	0.019 (inactive)	-0.082 (inactive)	0.22 (inactive)	0.465 (inactive)	-0.163 (inactive)	-0.155 (inactive)	-0.085 (inactive)	-0.042 (inactive)	0.045 (inactive)	0.239 (inactive)	-0.032 (inactive)	-0.131 (inactive)	-0.033 (inactive)
ARFGAP2 (UniProt Q8N6H7)	-0.016 (inactive)	-0.064 (inactive)	-0.014 (inactive)	-0.001 (inactive)	-0.032 (inactive)	0.062 (inactive)	-0.005 (inactive)	0.046 (inactive)	-0.006 (inactive)	0.005 (inactive)	0.03 (inactive)	-0.065 (inactive)	-0.027 (inactive)	-0.04 (inactive)	-0.033 (inactive)	0.02 (inactive)	0.033 (inactive)	0.021 (inactive)	0.06 (inactive)	0.066 (inactive)
AK6 (UniProt Q9Y3D8)	-0.051 (inactive)	-0.014 (inactive)	-0.132 (inactive)	0.067 (inactive)	-0.175 (inactive)	-0.309 (inactive)	0.039 (inactive)	0.078 (inactive)	0.061 (inactive)	0.138 (inactive)	0.02 (inactive)	-0.04 (inactive)	0.012 (inactive)	0.032 (inactive)	-0.056 (inactive)	0.1 (inactive)	0.053 (inactive)	0.076 (inactive)	0.083 (inactive)	0.138 (inactive)
ARL6IP6 (UniProt Q8N6S5)	0.12 (inactive)	0.056 (inactive)	0.168 (inactive)	0.413 (active)	0 (inactive)	-0.049 (inactive)	-0.199 (inactive)	0.069 (inactive)	-0.014 (inactive)	0.02 (inactive)	-0.112 (inactive)	-0.038 (inactive)	0.009 (inactive)	-0.071 (inactive)	0.106 (inactive)	0 (inactive)	0.049 (inactive)	0.034 (inactive)	0.099 (inactive)	-0.048 (inactive)
AKT2 (UniProt P31751)	-0.013 (inactive)	-0.033 (inactive)	-0.039 (inactive)	-0.015 (inactive)	-0.027 (inactive)	-0.179 (inactive)	0 (inactive)	-0.016 (inactive)	0.023 (inactive)	-0.011 (inactive)	0.018 (inactive)	0.033 (inactive)	0.006 (inactive)	0.019 (inactive)	0.069 (inactive)	-0.007 (inactive)	0.015 (inactive)	-0.017 (inactive)	0.069 (inactive)	0.079 (inactive)
ATP1A4 (UniProt Q13733)	0.002 (inactive)	-0.013 (inactive)	0.032 (inactive)	-0.025 (inactive)	-0.025 (inactive)	0.121 (inactive)	-0.033 (inactive)	-0.017 (inactive)	0.016 (inactive)	0.03 (inactive)	0.017 (inactive)	0.029 (inactive)	0.141 (inactive)	0.065 (inactive)	-0.03 (inactive)	-0.137 (inactive)	-0.08 (inactive)	-0.026 (inactive)	-0.216 (inactive)	0 (inactive)
ATP6V1C1 (UniProt P21283)	-0.102 (inactive)	-0.041 (inactive)	-0.074 (inactive)	0.036 (inactive)	0.039 (inactive)	-0.008 (inactive)	0.052 (inactive)	0.068 (inactive)	0.032 (inactive)	-0.037 (inactive)	0.004 (inactive)	-0.037 (inactive)	-0.024 (inactive)	-0.033 (inactive)	0.131 (inactive)	-0.018 (inactive)	0.057 (inactive)	0.026 (inactive)	0.031 (inactive)	0.062 (inactive)
ALKBH5 (UniProt Q6P6C2)	0.015 (inactive)	0.05 (inactive)	0.053 (inactive)	0.049 (inactive)	0.025 (inactive)	0.198 (inactive)	-0.016 (inactive)	-0.013 (inactive)	0.029 (inactive)	0.086 (inactive)	-0.12 (inactive)	-0.017 (inactive)	-0.046 (inactive)	-0.031 (inactive)	-0.068 (inactive)	-0.071 (inactive)	-0.09 (inactive)	0.162 (inactive)	0.092 (inactive)	-0.023 (inactive)
APOB (UniProt P04114)	0.042 (inactive)	-0.012 (inactive)	0.045 (inactive)	-0.239 (inactive)	-0.295 (inactive)	-0.438 (inactive)	0.403 (inactive)	-0.171 (inactive)	0.066 (inactive)	0.021 (inactive)	-0.039 (inactive)	0.134 (inactive)	0.146 (inactive)	0.032 (inactive)	-0.049 (inactive)	-0.006 (inactive)	0.095 (inactive)	-0.853 (active)	0.074 (inactive)	-0.012 (inactive)
ATP6V1F isoform 2 (UniProt Q16864)	0.053 (inactive)	-0.003 (inactive)	-0.189 (inactive)	-0.054 (inactive)	-0.132 (inactive)	-0.024 (inactive)	-0.059 (inactive)	-0.009 (inactive)	0.039 (inactive)	0.253 (inactive)	-0.139 (inactive)	0.034 (inactive)	0.011 (inactive)	0.06 (inactive)	0.146 (inactive)	0.123 (inactive)	-0.055 (inactive)	0.038 (inactive)	-0.044 (inactive)	0.072 (inactive)
ABHD16A (UniProt O95870)	-0.039 (inactive)	0.043 (inactive)	-0.026 (inactive)	0.047 (inactive)	0.361 (active)	0.656 (active)	0.064 (inactive)	-0.009 (inactive)	-0.064 (inactive)	0.012 (inactive)	0.01 (inactive)	-0.084 (inactive)	-0.051 (inactive)	-0.057 (inactive)	0.118 (inactive)	-0.001 (inactive)	-0.036 (inactive)	0.09 (inactive)	0.037 (inactive)	0.008 (inactive)
ATP6AP1 (UniProt Q15904)	-0.02 (inactive)	0 (inactive)	-0.035 (inactive)	0.01 (inactive)	0.035 (inactive)	-0.091 (inactive)	0.02 (inactive)	0.101 (inactive)	0.047 (inactive)	-0.024 (inactive)	0.009 (inactive)	-0.025 (inactive)	0.004 (inactive)	-0.027 (inactive)	0.114 (inactive)	-0.003 (inactive)	-0.018 (inactive)	-0.009 (inactive)	0.038 (inactive)	0.016 (inactive)
BCL9L (UniProt Q86UU0)	-0.045 (inactive)	0 (inactive)	0.04 (inactive)	-0.024 (inactive)	-0.009 (inactive)	0.015 (inactive)	0.092 (inactive)	0.013 (inactive)	0.006 (inactive)	0.101 (inactive)	-0.046 (inactive)	-0.012 (inactive)	0.005 (inactive)	-0.033 (inactive)	-0.033 (inactive)	-0.037 (inactive)	-0.014 (inactive)	-0.029 (inactive)	0.043 (inactive)	-0.001 (inactive)
